ClpP mod = qHTS Assay for Activators of ClpP. ATP-dependent Clp protease proteolytic subunit (Bacillus subtilis (strain 168)), P80244. hit rate 1.9% among 340,000. Potency, µM (top dose mostly 57.5 µM), for the others: at the highest dose activity change, negative = active. AID 651965, 2013. purified B. subtilis ClpP, FRET peptide cleavage, 20 min; active = well fitted falling curve with a large enough effect; inconclusive = small, poorly fitted or top-dose-only effect; inactive = no such curve, though single readings can be large or run the other way; note: the source files actives as falling curves though it sought activators and does not explain the sign; nearly all actives have a fitted effect of over 65% in size
Target sequence (P80244 whole entry, looked up): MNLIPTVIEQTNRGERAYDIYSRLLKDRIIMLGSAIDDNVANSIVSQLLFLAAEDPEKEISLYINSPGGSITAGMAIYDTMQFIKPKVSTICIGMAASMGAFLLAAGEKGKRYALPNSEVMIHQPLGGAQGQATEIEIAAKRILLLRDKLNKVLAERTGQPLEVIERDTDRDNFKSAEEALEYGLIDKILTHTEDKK
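Buffer: 100 mM Tris/HCl pH8, 100 mM KCl, 0.05% low protease BSA, 2.5% glycerol, 0.01% Tween-20. ClpP 10 microg/mL final; 20 min RT; delta FRET normalized to ADEP and DMSO controls.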
Epigenetic derep = Quantitative High-Throughput Screen for Regulators of Epigenetic Control; hit rate 0.2% among 280,000; Potency, µM (doses to about 53.9 µM), for the others: at the top dose GFP activation, actives largely listed as activators; murine LDR cells, GFP reporter derepression, 30 h; note: % of control where 0% means no effect; nearly all actives have a fitted effect of over 60% in size
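GFP-positive cell count by laser-scanning cytometry (objects 20–120 um) after 30 h, 37 C compound exposure of murine LDR cells; reporter is CMV-GFP integrated at a silenced locus, inducible by HDAC or DNMT inhibitors.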
Sfp PPTase inh = qHTS Assay for Inhibitors of Bacillus subtilis Sfp phosphopantetheinyl transferase (PPTase); Biochemical Sfp PPTase activity, qHTS; hit rate 3.5% among 310,000; AID 1490, 2009; Potency, µM, inactives show largest response in the series, negative = inhibition, most hits filed as inhibitors; 4'-phosphopantetheinyl transferase ffp (Bacillus subtilis), Q9F4F7;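 note: the enzyme is Sfp with the accession as filed and its product quenches rhodamine fluorescence; 0% = enzyme reaction without inhibitor and -100% = no enzyme wells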
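Buffer: 50 mM Hepes-Na pH 7.6, 10 mM MgCl2, 0.01% Nonidet P-40, 0.01% BSA. Enzyme 15 nM, pre-exposed to compound 15 min; substrates then added and fluorescence change tracked over 30 min.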
Gal4-VP16 FLuc = VP16 counterscreen qHTS for inhibitors of ROR gamma transcriptional activity; Potency, µM (doses to about 53.6 µM), for inactives: at the top dose activity, negative = inhibition, most hits filed as inhibitors; Drosophila S2 Gal4-VP16 UAS-luciferase, luminescence, 20 h; AID 2546, 2010; hit rate 3.5% among 310,000;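 note: Gal4-VP16 expression switched on by copper sulfate through the metallothionein promoter; % is set by controls: 0 for no effect and ±100 for the full control effect; nearly all actives have a fitted effect of over 50% in size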
RORgamma inh = qHTS for inhibitors of ROR gamma transcriptional activity; AID 2551, 2010; Potency, µM (titrated, usually from 53.6 µM), for inactives: top-dose activity change, negative = inhibition, most hits filed as inhibitors; hit rate 5.4% among 310,000; Nuclear receptor ROR-gamma (Mus musculus), P51450; Drosophila S2 Gal4-RORgamma UAS-luciferase reporter, 20 h; note: % is set by controls: 0 for no effect and ±100 for the full control effect; nearly all actives have a fitted effect of over 60% in size
Target sequence (P51450 whole entry, looked up, the tested form may be a part): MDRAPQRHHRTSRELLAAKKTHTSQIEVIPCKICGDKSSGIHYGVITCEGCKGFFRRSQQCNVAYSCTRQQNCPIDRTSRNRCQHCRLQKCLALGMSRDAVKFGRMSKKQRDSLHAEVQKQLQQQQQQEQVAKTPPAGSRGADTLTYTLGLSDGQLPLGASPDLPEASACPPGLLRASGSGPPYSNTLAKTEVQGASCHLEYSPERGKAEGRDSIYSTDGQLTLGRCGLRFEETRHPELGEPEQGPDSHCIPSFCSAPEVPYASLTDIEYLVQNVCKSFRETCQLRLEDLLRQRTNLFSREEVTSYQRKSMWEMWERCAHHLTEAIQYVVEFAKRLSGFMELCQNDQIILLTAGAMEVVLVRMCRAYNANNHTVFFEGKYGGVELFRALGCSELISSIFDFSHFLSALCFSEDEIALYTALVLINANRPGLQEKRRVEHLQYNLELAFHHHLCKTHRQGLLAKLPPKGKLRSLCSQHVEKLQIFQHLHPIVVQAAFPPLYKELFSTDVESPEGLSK
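Stably transfected Drosophila Schneider cells are the test system, with ROR gamma fused to Gal4 and luciferase under UAS control; luminescence is read after 20 hr of 700 uM copper sulfate induction at ambient temperature.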
PINK1 expr mod = A Quantitative High throughput Screen to Identify Chemical Modulators of PINK1 Expression. PINK1 immunofluorescence, high-content cytometry, 24 h. Potency, µM (top dose mostly 76.6 µM), for inactives: at the top dose activation (PINK1 increase), actives largely listed as activators. hit rate 0.2% among 410,000. AID 624263, 2012; active = well fitted activation curve with a large enough effect; inconclusive = small, poorly fitted or top-dose-only effect; cell line not stated here; note: % of control where 0% means no effect; nearly all actives have a fitted effect of over 65% in size
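Measures PINK1 amount and localization on or inside mitochondria by immunofluorescence. Stable cells get compounds at 5 concentrations for 24 hours before fixation and staining; CCCP controls included.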
Numbers without * were called inactive; ? = inconclusive; · = not tested or not shown; [ ] = another dose, or the depositor's remark. Most compounds without a hit are left out; they make up all but 8.1% or so of the library. Unless noted, calls come from the whole dose curve; as a rule, active = well fitted curve in the direction sought with a large enough effect; inconclusive = small, poorly fitted or top-dose-only effect, or another doubt; inactive = no such curve, though single readings can be large; an effect the other way counts as inactive or inconclusive. Potency is the fitted concentration of half-maximal effect.

SMILES	ClpP mod	Epigenetic derep	Sfp PPTase inh	Gal4-VP16 FLuc	RORgamma inh	PINK1 expr mod
O=C(NC(=S)NNC(=O)c1ccco1)c1ccc(Br)cc1	-2.4%	·	-6.7%	?	12.6µM*	1.6%
COc1ccc(C(C2C(=O)CC(C)(C)CC2=O)C2C(=O)CC(C)(C)CC2=O)cc1CO	-3.4%	·	56.2µM*	1.9%	-18.3%	-1.2%
CC#CCN1c2ccccc2[C@]23C[C@@H](C(=O)OC)N(C(=O)CC(C)C)C2=NC(C(=O)OC)=C(C(=O)OC)[C@H]13	·	·	29.1%	·	·	·
N#Cc1cccc(-c2nc3cnc(N4CCOCC4)nc3n(Cc3ccc(F)cc3)c2=O)c1	·	·	20.2%	0.2%	-10.9%	0.4%
COc1cc2nc(N3CCCN(C)CC3)nc(OC3CCN(C)CC3)c2cc1OC	4.1%	·	·	·	·	-0.8%
C=CCNc1ncnc2c1[nH]c1ccc(Cl)cc12	28.2µM*	-3.1%	-28.1%	?	-13.1%	8.1%
Cc1nnc(NC(=O)CSc2nccn2Cc2ccc(Cl)cc2)s1	1.9%	-4.6%	·	·	·	-1.1%
CCCCN1CNC(=S)N(Cc2ccccc2)C1	-7.2%	0.0%	4.1%	5.62µM*	3.98µM*	-2.7%
CC1CCN(C2CCN(C(=O)c3ccccc3F)CC2)CC1	·	0.1%	-12.5%	-9.2%	3.7%	1.2%
CC1(C)Cc2c(C#N)c(N3CCOCC3)nc(Cc3ccccc3)c2CO1	?	-2.1%	-2.0%	7.7%	-1.4%	4.1%
CCOC(=O)c1ccc(C(=O)OCC)c(NC(=S)Nc2ccc([N+](=O)[O-])cc2OC)c1	?	1.0%	-3.2%	2.82µM*	2.24µM*	3.1%
CC(C)(C)c1ccc(-c2noc(CCC(=O)Nc3cccnc3)n2)cc1	-1.7%	·	12.8%	?	0.0631µM*	1.9%
C/C(=N\NC(=S)NC1CCCCC1)c1ccccc1	1.2%	0.0%	17.4%	?	?	7.2%
O=C(CN1C(=O)c2ccccc2S1(=O)=O)c1ccc(OC(F)F)cc1	-4.0%	·	-11.4%	10µM*	12.6µM*	-1.4%
Cc1ccc2c(n1)sc1c(N)ncnc12	31.6µM*	-1.4%	2.8%	-8.6%	-24.4%	-1.5%
Cc1nc2c(C(=O)NCc3ccc4c(c3)OCO4)cnn2c(C)c1Cc1ccc(F)cc1Cl	35.5µM*	1.7%	-26.4%	-4.8%	29.8%	10.5%[38.3 µM]
O=C(CC(=O)c1ccccc1O)c1ccc(F)cc1	2.3%	0.2%	-16.1%	?	14.1µM*	9.1%
COc1ccc(-c2cn3cccnc3n2)cc1NC(=O)c1c(F)cccc1F	4.6%	0.8%	·	·	·	4.9%
Cc1ccc(-c2nc3cc(NC(=O)C(C)C)ccc3o2)cc1C	28.2µM*	-0.9%	-7.7%	?	?	22.1%[38.3 µM]
S=C1NC2(CCCC2)Nc2ccccc21	·	1.5%	-66.6%	?	0.355µM*	-1.6%
COc1cc(-c2cc(C)c3cccc(OC)c3n2)cc2c1OCCN(C(=O)CCn1nc(C)cc1C)C2	·	·	·	·	·	0.2%
CCC(=O)Nc1nnc(-c2ccccn2)o1	?	-0.9%	50.1µM*	-0.4%	?	-0.1%
CCN(c1cccc(C)c1)S(=O)(=O)c1ccc2[nH]cc(C(=O)NCCCOC)c(=O)c2c1	-21.2%	-1.1%	·	·	·	-0.1%
COc1ccc(-c2csc(NC(=O)c3c(OC)cccc3OC)n2)cc1	0.6%	·	6.2%	-3.2%	0.1%	7.4%
CC(=O)Nc1cccc(/C(C)=N/NC(=O)c2cccs2)c1	·	-1.1%	-2.2%	3.4%	-7.5%	0.2%
SMILES	ClpP mod	Epigenetic derep	Sfp PPTase inh	Gal4-VP16 FLuc	RORgamma inh	PINK1 expr mod
c1cc(CN2CCCCC2)cc(OCCCNc2nc3ccccc3s2)c1	0.8%	4.7%	2.9%	-2.7%	-6.4%	5.1%
COc1ccc(Nc2sc(C(=O)c3ccc(Cl)cc3)c(N)c2C(=O)Nc2ccccc2OC)cc1	0.9%	3.9%	-8.8%	?	-42.2%	15.8µM*
COC(=O)c1ccc2c(=O)n(CCCCCC(=O)NCCc3ccccc3)c(=O)[nH]c2c1	0.8%	-1.3%	·	·	·	1.2%
COCCNC(=S)Nc1ccc(N2CCOCC2)c(S(=O)(=O)Nc2ccc(Cl)cc2)c1	0.6%	·	·	·	·	0.5%
COC(=O)c1ccc(C(NC(=O)OCc2ccccc2)/C(F)=C/[C@@H](C)C(=O)NC2CCCCC2)cc1 (stereo partly specified)	·	0.2%	32.6%	?	?	·
CC(=O)c1ccc(NC(=O)CSc2ccc(-c3ccco3)nn2)cc1	-6.2%	·	39.8µM*	1.0%	6.9%	1.5%
Cc1ccc(N(C)S(=O)(=O)c2cccc(C(=O)Nc3nnc(C4CC4)s3)c2)cc1	·	-2.1%	13.1%	-7.6%	11.2µM*	0.0%
O=C(C[n+]1cccc(Cl)c1)c1ccc(O)c(O)c1	0.4%	·	·	·	·	1.1%
Cc1ccc(-c2noc(CCC(=O)NCC3CCCO3)n2)cc1 (stereo unspecified)	-0.3%	-3.0%	-0.3%	-5.9%	-3.3%	4.6%[38.3 µM]
CCOC(=O)N1CCN(C(=O)c2cc(-c3ccncc3)nc3ccccc23)CC1	-8.7%	·	·	·	·	9.3%
CN(C)c1cncc(C(=O)O)c1	-22.6%	0.0%	56.2µM*	-4.4%	-31.0%	-0.6%
COc1ccc(-n2c(CNC(=O)c3cccc4ccccc34)nnc2SC)cc1	·	·	·	·	·	3.1%
CN1CCN(C(=O)Cn2c(-c3cccs3)cc3ccccc32)CC1	28.2µM*	-1.2%	·	·	·	-1.3%
O=C(Nc1ccon1)c1csc2c1CCCC2	1.2%	0.0%	-8.3%	15.4%	36.9%	-1.3%[38.3 µM]
CC(C)C[C@H](NC(=O)c1nc[nH]c1C(=O)NCc1ccccc1)C(=O)OC(C)(C)C	1.7%	1.0%	25.5%	10µM*	4.47µM*	-1.5%
CC(C)NS(=O)(=O)c1cc(C(F)(F)F)ccc1/C=C/C(=O)O	-0.2%	·	·	·	·	·
CCOC(=O)C(=Cc1ccc(OCc2ccc([N+](=O)[O-])cc2)c(OC)c1)C(=O)OCC	-3.3%	-0.9%	10.2%	?	14.1µM*	-2.8%
C=Cc1c(C)/c2[n-]/c1=C\c1[n-]c(c(CC)c1C)/C=c1\[n-]c3c(c1C)C(=O)C(C(=O)[O-])C=3c1[n-]c(c(C)c1CCC(=O)[O-])\C=2.[Cu].[Na+].[Na+] (stereo unspecified)	·	-0.3%	44.7µM*	-15.1%	?	·

High-throughput results as filed in PubChem BioAssay.
